Screening data (PubChem BioAssay)
Sampled rows, rich in hits. Any-hit rate of the full collection: about 0.67%.
ugtP null kill – compounds lethal to S. aureus RN4220 ugtP deletion mutant | hit rate 0.54% among 330,000 | AID 1259309 | OD600 growth, 16 h | growth inhibition, % (test concentration not listed); in the data active = growth inhibition above about 68%
Sa RN4220 lethal – kills Staphylococcus aureus RN4220. S. aureus RN4220 growth, OD600, 16 h. inhibition, % (no concentration beside the values). hit rate 0.33% among 330,000. AID 1259311; in the data active = inhibition above about 85%
TcdB inh – blocks C. difficile toxin B glycohydrolase activity; TcdB glycohydrolase enzymatic assay, plate reader; inhibition, % at 9.99 µM; hit rate 0.24% among 350,000; in the data active = inhibition above about 10%
Vc quorum ag – induces V. cholerae light production without autoinducers. AID 588436. activation, % at 18.7 µM. V. cholerae BH1578 lux reporter, luminescence, 6 h. hit rate 0.16% among 350,000; in the data active = activation mostly above about 9.7%, no sharp cut-off
Hits are given with their value; i = inactive; nt = not tested or not shown; + = active, no number; ! = repeats disagree.

SMILES	ugtP null kill	Sa RN4220 lethal	TcdB inh	Vc quorum ag
CCCn1c(=O)c(C(=O)Nc2cccc(C)c2)c(O)c2ccccc21	84	i	i	i
COC(=O)[C@@]1(Cc2ccc(OC)cc2)C2c3cc(C(=O)N(C)C)[nH]c3CC2CN1C(=O)c1ccccc1 (stereo not given in full)	i	i	nt	nt
C[C@H](CO)N1C[C@H](C)[C@@H](CN(C)C(=O)Nc2ccc(C(F)(F)F)cc2)Oc2c(NS(=O)(=O)c3ccccc3)cccc2C1=O	nt	nt	10.3!	i
O=C(C1CC1)N(Cc1ccco1)c1nc(-c2ccccc2)cs1	96.4	i	nt	i
N#C/C(=N\Nc1ccc(Cl)cc1)C(=O)c1ccsc1	nt	nt	i	i
CCOC(=O)c1c(NC(=O)c2cccnc2)sc(C)c1C	i	i	i	i
Cc1ccc(C=NNc2ccnc3cc(Cl)ccc23)c(C)c1	100.8	99.4	nt	nt
C#CCOCCOCCOCCNc1nc(N2CCN(C(=O)CCCCCCCCCCNC(=O)C(CO)n3cc(CCCSC)nn3)CC2)nc(N2CCN(C(=O)CCCCCCCCCCNC(=O)C(CCC(=O)O)n3cc(CCCCCN)nn3)CC2)n1 (stereo not given)	i	i	nt	nt
CC(C)CC(=O)NC(=S)Nc1ccc(NC(=O)c2ccco2)cc1	88.9	i	i	i
O=C(O)c1ccc(CN2C(=O)c3cccc4c([N+](=O)[O-])ccc(c34)C2=O)cc1	97.1	i	i	i
CCCCCCCn1c(=O)c(C(=O)Nc2cnccn2)c(O)c2ccccc21	98	98	i	i
COc1ccc(-c2csc(COC(=O)C(C)(C)C)n2)cc1	i	i	i	i
CC(=NNc1cc(-c2ccccc2)nc(-c2ccccc2)n1)c1ccc(O)c(C)c1	99	98	nt	nt
O=C(Nc1cc(Cl)cc(Cl)c1)N1CCCC1	i	91	i	i
CC1=CC(C)[C@H](C=Nn2c(=O)[nH]c3c([nH]c4ccc(Br)cc43)c2=O)C(C)C1 (stereo not given in full)	66.2	i	nt	nt
c1ccc(CC2CNCCN2CC2(c3ccccc3)CC2)cc1 (stereo not given)	i	i	nt	nt
CCCCCCC(=O)N1CC=CC(c2ccc(OC)cc2)N(Cc2ccc(F)cc2)C(=O)C1Cc1ccccc1 (stereo not given)	i	i	nt	nt
CC(=O)c1ccccc1OC(=O)c1c(F)cccc1F	i	i	i	i
COc1cc(/C=N/NC(=O)c2nnn(-c3nonc3N)c2C(C)C)ccc1O	nt	nt	13	i
N#CC(=NNc1ccc(Cl)cc1)C(N)=S	88	i	nt	nt
Cn1c(C(=O)O)cnc1Sc1ncc(C(F)(F)F)cc1Cl	i	i	i	i
COc1ccc(N=Nc2ccc(N)nc2N)cc1	nt	nt	i	i
C#CCOCCOCCOCCNc1nc(N2CCN(C(=O)C(CCCCN)n3cc(C(N)CO)nn3)CC2)nc(N2CCN(C(=O)C(CCC(=O)O)n3cc(C(N)Cc4ccc(O)cc4)nn3)CC2)n1 (stereo not given)	i	i	nt	nt
COc1ccc(OC)c(NC(=O)CS(=O)(=O)c2ccccc2)c1	i	i	nt	i
O=C(CCC(=O)Nc1ccc(Cl)cc1Cl)NN=Cc1ccc([N+](=O)[O-])o1	100.0	96.0	nt	nt
SMILES	ugtP null kill	Sa RN4220 lethal	TcdB inh	Vc quorum ag
O=S(=O)(Oc1ccccc1-c1ccccc1)c1ccccc1	i	i	12	i
COc1cccc(Oc2cnc(N)nc2-c2ccc(OC)cc2O)c1	i	i	nt	i
Cc1[nH][nH]c(=O)c1C(c1c(C)[nH][nH]c1=O)c1cn(Cc2ccc(F)cc2)c2ccccc12	i	i	nt	i
Cc1nn(-c2ccccc2)c(C)c1C=Nn1c(-c2ccc(C(C)(C)C)cc2)n[nH]c1=S	i	i	nt	nt
CCC(=O)NC(=S)Nc1ccc(NC(=O)c2ccco2)cc1	i	i	i	i
NC1CCN(c2nc3c(cc2F)c(=O)c(C(=O)O)cn3-c2ccc(F)cc2F)C1 (stereo not given)	99.2	99.8	i	i
COc1ccc(-c2nc(N)ncc2-c2ccccc2OC)c(O)c1	i	i	12.8	i
C=C(C)COc1ccc(-c2[nH]ncc2-c2ccc(OC)cc2)c(O)c1	i	i	i	i
Cc1nnc(SCC2=C(C(=O)O)N3C(=O)C(NC(=O)Cc4ccccc4)C3SC2)s1 (stereo not given)	100.1	100.2	i	i
COc1ccc(-c2cn[nH]c2-c2ccc(O)cc2O)cc1	i	i	15.1	i
Cc1cccc(-n2c(=O)c3ccccc3n3c(=S)[nH]nc23)c1C	i	i	12	i
CC(C)OC(=O)C1C2C=CC3(CN(CC4CCCO4)C(=O)C13)O2 (stereo not given)	i	i	nt	20.7
CCc1c(C)c(C#N)c2[nH]c3ccccc3n2c1=S	92	93	i	i
Fc1cccc(C[n+]2csc3ccccc32)c1	96	i	nt	i
COc1cc(/C=N/N=C(N)N)ccc1OCc1ccccc1Cl	nt	nt	i	i
CCN(CC)c1ccc(C(=S)NC2CCCCC2)cc1	+	i	i	i
O=C(CCl)N(c1ccc(Cl)cc1)c1c[nH]c2ccccc12	97	90	nt	i
O=C(NC1CC1)C1=CC(c2ccc3c(c2)OCO3)CC(OCCCCO)O1 (stereo not given)	i	i	nt	nt
CC(=NNC(=O)CNC(=O)c1cccs1)c1ccco1	i	i	nt	nt
O=[N+]([O-])c1ccc(O)c(-c2cc(C(F)(F)F)nc(-c3ccccc3)n2)c1	98.8	100.2	i	i
CC(=O)c1c(N2CCN(c3cccc(Cl)c3)CC2)nc(=S)n(-c2ccccc2)c1C	83	i	nt	i
O=C(NN=Cc1ccc([N+](=O)[O-])o1)c1cncc(Br)c1	i	i	nt	nt
COc1ccc([N+](=O)[O-])cc1C=NNC(=O)CNC(=O)c1cccc(F)c1	i	i	nt	nt
CCN(CC1COc2ccccc2O1)C(=S)NCCCN(C)C (stereo not given)	i	i	i	i
CCOC(=O)C1=C(C)NC(C)=C(C(=O)OCC)C1c1ccc(OC)cc1	i	i	nt	i
SMILES	ugtP null kill	Sa RN4220 lethal	TcdB inh	Vc quorum ag
C#CCOCCOCCOCCNc1nc(N2CCN(C(=O)Cn3cc(CCCN=C(N)N)nn3)CC2)nc(N2CCN(C(=O)C(C)n3cc(CCCN=C(N)N)nn3)CC2)n1 (stereo not given)	i	i	nt	nt
Cc1cc(NC(=O)CCCN2C(=O)c3cccc4cccc(c34)C2=O)no1	i	i	11.1	i
CC(C)Oc1cccc(C(=O)NC(=S)Nc2ccc(N3CCN(C)CC3)cc2)c1	97.7	i	i	i
CC(C)(C)C1CCC(=O)N(CCC(N=[N+]=[N-])c2ccccc2)CC1 (stereo not given)	i	i	nt	nt
COc1ccc(/C=C/C(=O)OCC(=O)NC2CCS(=O)(=O)C2)cc1 (stereo not given)	i	i	i	i
Nc1ccc(N=Nc2ccc(O)cc2)c(N)n1	nt	nt	20.0	i
Cc1cc(C)nc(/N=C(\N)Nc2ccccc2-c2ccccc2)n1	nt	nt	10.1	i
O=C(NN=Cc1ccc([N+](=O)[O-])o1)c1cn2ccc3ccccc3c2n1	100.5	i	nt	nt
N#Cc1ccccc1COc1ccc(C=CC(=O)O)cc1	i	i	nt	nt
C=CCc1cc(C=Nn2cnnc2)cc(OCC)c1O	i	i	nt	nt
CC(=NCCCN(C)C)C1=C(O)c2ccccc2C1=O	i	i	nt	17
Cc1ccccc1NC(=O)C1CC(=O)N(c2ccc3c4c(cccc24)CC3)C1 (stereo not given)	i	i	nt	25
C#CCOCCOCCOCCNc1nc(N2CCN(C(=O)C(C(C)CC)n3cc(C(N)CO)nn3)CC2)nc(N2CCN(C(=O)C(C(C)CC)n3cc(C(N)Cc4ccc(O)cc4)nn3)CC2)n1 (stereo not given)	i	i	nt	nt
Nc1ccc(S(=O)(=O)Nc2cnc3c(Cl)cccc3n2)cc1	nt	nt	i	i
CCOC(=O)N=Nc1c2ccccc2c2nc3no[nH]c3nc12	100.1	100.2	i	i
